High-throughput results deposited in PubChem by National Center for Advancing Translational Sciences (NCATS).
HT1080NT lethal: kills 2HG-producing HT-1080-NT fibrosarcoma cells; HT-1080-NT fibrosarcoma viability, CellTiter-Glo ATP luminescence, 48 h; actives 1.6% (n = 360,000); Potency, µM (series often up to 46.1 µM), inactives show at the highest dose activity, negative = less viability, usual class: cytotoxic;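 note: NT is the 2HG producing partner of a matched IDH1 knockdown line; 0% = DMSO-treated cells and -100% = media-only wells without cells; nearly all actives have a fitted effect of over 55% in size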
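Compounds were tested in concentration-response format on HT-1080-NT cells for 48 hours at 37 degrees C. Cell viability came from CellTiter-Glo luminescence; curves were classified by r2, response magnitude and activity.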
KB-V1 MDR tox: kills drug-selected multidrug resistant KB-V1 cells; KB-V1 MDR cells viability, CellTiter-Glo, 72 h; Potency, µM (doses to about 46.1 µM), hits mostly cytotoxic; actives 3.4% (n = 400,000); AID 1347076; note: % is set by controls: 0 for no effect and ±100 for the full control effect; nearly all actives have a fitted effect of over 60% in size
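KB-V1 MDR subline cells in DMEM (phenol-red free, 10% FBS) exposed to compounds in qHTS concentration series for 72 h at 37 degrees C. Viability read by CellTiter-Glo luminescence; concentration-effect curves fitted after normalization and correction.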
KB-3-1 cytotox: KB-3-1 parental cell cytotoxicity. KB-3-1 viability, CellTiter-Glo ATP luminescence, 72 h. Potency, µM (highest dose often 46.1 µM), most hits filed as cytotoxic. actives 1.4% (n = 400,000). AID 1347075; note: % is set by controls: 0 for no effect and ±100 for the full control effect; nearly all actives have a fitted effect of over 60% in size
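Multi-concentration cytotoxicity screen in KB-3-1 cells grown in DMEM lacking phenol red with 10% FBS. After 72 h at 37 °C with compound, ATP-dependent luminescence was recorded.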
SW480 rereplic: induces DNA re-replication in SW480 colon adenocarcinoma cells; actives 1.8% (n = 340,000); SW480 DNA re-replication, Hoechst DNA content imaging, 48 h; Potency, µM (highest dose often 46.1 µM), without a hit: top-dose re-replication activation, hits mostly activators; note: % of control where 0% means no effect; nearly all actives have a fitted effect of over 55% in size
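Quantitative HTS format with DMSO vehicle controls; 48 hr drug incubation at 37 C, then 40 min Hoechst staining and scanning imager measurement at 405 nm excitation.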
MCF10A rerep: inducers of DNA re-replication in MCF 10A breast cells; MCF 10A DNA re-replication, Hoechst nuclear intensity, 48 h; Potency, µM (titrated, usually from 46.1 µM), inactives show at the top dose activity, positive = re-replication, most hits filed as activators; actives 2.9% (n = 350,000); AID 624296; note: % of control where 0% means no effect; nearly all actives have a fitted effect of over 50% in size
HT1080 IDH1KD tx: kills HT-1080 cells with IDH1 knockdown | HT-1080 IDH1 knockdown viability, ATP luminescence, 48 h | Potency, µM (titrated, usually from 46.1 µM), inactives show at the highest dose activity, negative = toxicity, most hits filed as cytotoxic | actives 2% (n = 360,000);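 note: 0% = DMSO wells and -100% = cell-free medium wells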
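Cytotoxicity counter-line: IDH1KD HT-1080, 48 h, CellTiter-Glo. Curves classed by r2, magnitude and activity.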
The depositor's hits bear a star; [ ] = dose if it differs, or a comment. The list is not random: actives were taken first. Their share in the collection is about 8%. Calls come from the whole dose curve; as a rule, active = well fitted curve in the direction sought with a large enough effect; inconclusive = small, poorly fitted or top-dose-only effect, or another doubt; inactive = no such curve, though single readings can be large; an effect the other way counts as inactive or inconclusive. Potency is the fitted concentration of half-maximal effect.

How did COc1ccc2c(c1)N(C)/C(=C/c1cccc[n+]1C)S2 do in these assays?
HT1080NT lethal: inconclusive; KB-V1 MDR tox: inactive; KB-3-1 cytotox: 1.6µM*; SW480 rereplic: 3%; MCF10A rerep: -15%; HT1080 IDH1KD tx: 13µM*

Results for COc1ccccc1N1CCN(C(=O)c2noc(C)c2[N+](=O)[O-])CC1 ?
HT1080NT lethal: -1%; KB-V1 MDR tox: inactive; KB-3-1 cytotox: inactive; SW480 rereplic: inconclusive; MCF10A rerep: inconclusive; HT1080 IDH1KD tx: 8%

Results for Cc1cccc(OCC(=O)N2CCN(c3nnc(-c4ccccc4)c4ccccc34)CC2)c1 ?
HT1080NT lethal: -4%; KB-V1 MDR tox: inconclusive; KB-3-1 cytotox: inactive; SW480 rereplic: -3%; MCF10A rerep: 3%; HT1080 IDH1KD tx: -14%

Results for Cc1cccc(-c2cnn(-c3ccccc3)c2N)c1 ?
HT1080NT lethal: 16%; KB-V1 MDR tox: inactive; KB-3-1 cytotox: inactive; SW480 rereplic: 18µM*; MCF10A rerep: 4%; HT1080 IDH1KD tx: 2%

What do the screens show for `Cc1c(N2C(=O)/C(=C/c3ccccc3)SC2=S)c(=O)n(-c2ccccc2)n1C`?
HT1080NT lethal: inconclusive; KB-V1 MDR tox: inactive; KB-3-1 cytotox: inactive; SW480 rereplic: -1%[9.22 µM]; MCF10A rerep: 19%; HT1080 IDH1KD tx: inconclusive

What do the screens show for `COc1ccc(S(=O)(=O)n2ccc(-c3ccc4c(c3)CCC(C)(C)O4)n2)cc1`?
HT1080NT lethal: -24%; KB-V1 MDR tox: 12µM*; KB-3-1 cytotox: inactive; SW480 rereplic: inconclusive; MCF10A rerep: inconclusive; HT1080 IDH1KD tx: inconclusive

What do the screens show for `Cc1c(N2C(=O)/C(=C\c3ccccc3O)SC2=S)c(=O)n(-c2ccccc2)n1C`?
HT1080NT lethal: -6%; KB-V1 MDR tox: inactive; KB-3-1 cytotox: inactive; SW480 rereplic: 18µM*; MCF10A rerep: inconclusive; HT1080 IDH1KD tx: 4%

What do the screens show for `COc1cccc(C(=O)Nc2ccc(NC(=O)c3cc4ccccc4o3)c(OC)c2)c1`?
HT1080NT lethal: 2%; KB-V1 MDR tox: inactive; KB-3-1 cytotox: inconclusive; SW480 rereplic: inconclusive; MCF10A rerep: 10µM*; HT1080 IDH1KD tx: 2%

How did N#C/C(=C\c1c(N(Cc2ccccc2)Cc2ccccc2)nc2ccccn2c1=O)C(N)=O do in these assays?
HT1080NT lethal: 0%; KB-V1 MDR tox: inconclusive; KB-3-1 cytotox: inactive; SW480 rereplic: -8%; MCF10A rerep: -1%; HT1080 IDH1KD tx: 0%

How did O=C(O)c1ccccc1C(=O)NNc1ccc(F)cc1 do in these assays?
HT1080NT lethal: inconclusive; KB-V1 MDR tox: inactive; KB-3-1 cytotox: inactive; SW480 rereplic: -1%; MCF10A rerep: inconclusive; HT1080 IDH1KD tx: 8.2µM*

What do the screens show for `COc1ccc(-c2ccc3c(c2)S(=O)(=O)c2cccc(C(=O)N4CCN(C5CCCCC5)CC4)c2C3=O)cc1OC`?
HT1080NT lethal: 0%; KB-V1 MDR tox: inactive; KB-3-1 cytotox: inactive; SW480 rereplic: 21µM*; MCF10A rerep: 21µM*; HT1080 IDH1KD tx: -18%

Results for O=C(CSc1nnc(-c2ccccc2)o1)Nc1ccccc1F ?
HT1080NT lethal: -30%; KB-V1 MDR tox: inconclusive; KB-3-1 cytotox: inactive; SW480 rereplic: 0%; MCF10A rerep: 0%; HT1080 IDH1KD tx: inconclusive

How did Cc1ccc(CNC(=O)CCCCCn2c(=O)c3sccc3n(CC(=O)N3CCCCC3C)c2=O)cc1 (stereo not given) do in these assays?
KB-V1 MDR tox: inactive; KB-3-1 cytotox: inactive

How did CCOC(=O)COc1cc(-n2c(=S)[nH]c3ccccc3c2=O)c(Cl)cc1Cl do in these assays?
HT1080NT lethal: -7%; KB-V1 MDR tox: inactive; KB-3-1 cytotox: inactive; SW480 rereplic: -2%; MCF10A rerep: inconclusive; HT1080 IDH1KD tx: -16%

Results for Cc1cccc(-c2noc(-c3ccccc3OCC(=O)Nc3ccccc3[N+](=O)[O-])n2)c1 ?
KB-V1 MDR tox: inactive; KB-3-1 cytotox: inactive

What do the screens show for `O=C(Nc1cccc(F)c1)C1CCN(c2nnnn2-c2ccccc2)CC1`?
HT1080NT lethal: 0%; KB-V1 MDR tox: inconclusive; KB-3-1 cytotox: inconclusive; SW480 rereplic: inconclusive; MCF10A rerep: inconclusive; HT1080 IDH1KD tx: -7%

What do the screens show for `COC(=O)NC(=S)Nc1ccc(Oc2ccc(Cl)cc2Cl)c(Cl)c1`?
HT1080NT lethal: 16µM*; KB-V1 MDR tox: inconclusive; KB-3-1 cytotox: 15µM*; SW480 rereplic: inconclusive; MCF10A rerep: inconclusive; HT1080 IDH1KD tx: 21µM*

How did CCN1CCN(C(=O)c2ccc3c(c2)N(Cc2ccccc2F)C(=O)c2ccccc2S3=O)CC1 (stereo not given) do in these assays?
KB-V1 MDR tox: inactive; KB-3-1 cytotox: inactive

What do the screens show for `CCOC(=O)c1sc2nc3c(SCC(=O)O)cc(C(=O)c4cc(F)ccc4O)cn3c(=O)c2c1C`?
HT1080NT lethal: 2%; KB-V1 MDR tox: inactive; KB-3-1 cytotox: inactive; SW480 rereplic: -1%; MCF10A rerep: 3.3µM*; HT1080 IDH1KD tx: -2%

How did Cc1ccc(-n2c(SCC3CCCCO3)nnc2-c2ccco2)cc1 (stereo not given) do in these assays?
HT1080NT lethal: -19%; KB-V1 MDR tox: 21µM*; KB-3-1 cytotox: inconclusive; SW480 rereplic: 1%[9.22 µM]; MCF10A rerep: 15%; HT1080 IDH1KD tx: inconclusive

What do the screens show for `Cc1ccc(N2CCN(C(=O)c3[nH]c(C(F)(F)F)nc3-c3ccccc3)CC2)cc1`?
HT1080NT lethal: -23%; KB-V1 MDR tox: inactive; KB-3-1 cytotox: inactive; HT1080 IDH1KD tx: -28%

How did O=C(Nc1nc2ccccc2s1)c1cccc(S(=O)(=O)N2CCc3ccccc32)c1 do in these assays?
HT1080NT lethal: inconclusive; KB-V1 MDR tox: inconclusive; KB-3-1 cytotox: inconclusive; SW480 rereplic: -2%; MCF10A rerep: 10%; HT1080 IDH1KD tx: -25%

How did O=C(Nc1ccc(S(=O)(=O)NC2=NCCCCC2)cc1)c1ccc([N+](=O)[O-])s1 do in these assays?
HT1080NT lethal: inconclusive; KB-V1 MDR tox: inconclusive; KB-3-1 cytotox: 6.5µM*; SW480 rereplic: 13µM*; MCF10A rerep: inconclusive; HT1080 IDH1KD tx: inconclusive

What do the screens show for `CC12CN3CC(c4ccccc4)(CN(C1)C3c1ccc(O)cc1)C2=O` (stereo not given)?
KB-V1 MDR tox: inconclusive; KB-3-1 cytotox: inactive

Results for CCN(CC)CCNC(=O)C(=O)NCC(c1cccnc1)N1CCN(c2ccccc2)CC1 (stereo not given) ?
KB-V1 MDR tox: inactive; KB-3-1 cytotox: inactive

Results for NC(COCc1ccccc1)c1csc(Nc2cc(Oc3ccccc3)ncn2)n1 (stereo not given) ?
HT1080NT lethal: 23µM*; KB-V1 MDR tox: inconclusive; KB-3-1 cytotox: inactive; HT1080 IDH1KD tx: inconclusive

How did C[n+]1ccc(/C=C/c2ccc(C=S)cc2)c2ccccc21 do in these assays?
KB-V1 MDR tox: inactive; KB-3-1 cytotox: inconclusive
